PubChem BioAssay (NCATS)
Inconclusive results are not listed. Where a call stands in place of a potency, no number is given. Active and inactive are the calls of the source. Calls follow the shape of the dose curve; as a rule, active = well fitted inhibition curve with a large enough effect; inconclusive = small, poorly fitted or top-dose-only effect; inactive = flat fitted curve, though single readings scatter.

tested on: N140; test: qHTS profiling for inhibitors of Plasmodium falciparum proliferation (AID 504749); also: nearly all actives have a fitted effect of over 60% in size; conditions: P. falciparum in erythrocytes, SYBR Green DNA, 72 h; series mostly up to 28.7 µM
Procedure, shortened: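 In a 72 h erythrocytic culture (37 C, humidified, 5% CO2) at 2.5% hematocrit and 0.3% starting parasitemia, compounds were tested; SYBR Green I in detergent lysis buffer stained parasite DNA overnight.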
Potency is read from the fitted curve at half-maximal effect.

| SMILES | Potency |
| --- | --- |
| CC(=O)Nc1ccc(OC(C)=O)cc1 | inactive |
| CC(C)(C)c1ccc2c(S(=O)(=O)O)c(C(C)(C)C)ccc2c1 | inactive |
| CCCCCCCCCCCCOCCCN | inactive |
| COC(=O)C(CN)c1c[nH]c2ccc(OC)cc12 (centres undefined) | inactive |
| CC1(C)S[C@@H]2[C@H](NC(=O)C3(N)CCCCC3)C(=O)N2[C@H]1C(=O)O | inactive |
| FC(F)(F)C(F)(F)C(F)(F)C(F)(F)C(F)(F)C(F)(F)F | inactive |
| CCCCO | inactive |
| CCOC(=O)c1c[nH]c2cc(OCC(C)C)c(OCC(C)C)cc2c1=O | 141 nM (active) |
| CCN(CC)CCOc1ccc2nc(N(C)C)sc2c1 | inactive |
| OCl | inactive |
| COC(=O)CC[C@H](N)C(=O)O | inactive |
| COc1cc(S(C)=O)ccc1-c1nc2ncccc2[nH]1 (centres undefined) | inactive |
| O=C(O)Cc1nn(Cc2ccc(Br)cc2F)c(=O)c2ccccc12 | inactive |
| O=C(O)/C=C/c1ccccc1 | inactive |
| Cc1cccc(C)c1NC(=O)NC1=CCCN1C | inactive |
| NCC[C@H](O)C(=O)N[C@@H]1C[C@H](N)[C@@H](O[C@H]2O[C@H](CN)[C@@H](O)[C@H](O)[C@H]2O)[C@H](O)[C@H]1O[C@H]1O[C@H](CO)[C@@H](O)[C@H](N)[C@H]1O | inactive |
| CC1=CC(=O)NS(=O)(=O)O1 | inactive |
| O=C(O)[C@H]1C(=CCO)O[C@H]2CC(=O)N12 | inactive |
| CCC(Cc1c(I)cc(I)c(O)c1I)C(=O)O (centres undefined) | inactive |
| CCCCC[C@H](O)/C=C/[C@@H]1[C@H]2C/C(=C/CCCC(=O)O)O[C@H]2C[C@H]1O | inactive |

| SMILES | Potency |
| --- | --- |
| FCOC(C(F)(F)F)C(F)(F)F | inactive |
| C=Cc1ccc(S(=O)(=O)O)cc1 | inactive |
| CC12CCC(C[N+](C)(CCC[N+](C)(C)C)C1)C2(C)C (centres undefined) | inactive |
| CC1CC(OC(=O)C(O)c2ccccc2)CC(C)(C)C1 (centres undefined) | inactive |
| CC/C(=C(/CC)c1ccc(OP(=O)(O)O)cc1)c1ccc(OP(=O)(O)O)cc1 | inactive |
| O=C(NNCNNC(=O)c1ccncc1)c1ccncc1 | inactive |
| CC(C)c1ncc([N+](=O)[O-])n1C | inactive |
| CC(C)CCC[C@@H](C)[C@H]1CC[C@H]2[C@@H]3CC[C@@H]4C[C@H](O)CC[C@]4(C)[C@H]3CC[C@]12C | inactive |
| Cc1ccc(S(=O)(=O)NCl)cc1 | inactive |
| CC(/C=C/C=C(\C)C(=O)O[C@@H]1O[C@H](CO[C@@H]2O[C@H](CO)[C@@H](O)[C@H](O)[C@H]2O)[C@@H](O)[C@H](O)[C@H]1O)=C\C=C\C=C(C)\C=C\C=C(/C)C(=O)O[C@@H]1O[C@H](CO[C@@H]2O[C@H](CO)[C@@H](O)[C@H](O)[C@H]2O)[C@@H](O)[C@H](O)[C@H]1O | inactive |
| CCCCCCCCCCCCCCCCCC(=O)OCC(C)O (centres undefined) | inactive |
| CC(C)(Oc1ccc(C2CCCc3ccccc32)cc1)C(=O)O (centres undefined) | inactive |
| CO | inactive |
| O=C(O)/C=C/C(=O)Nc1ccc(S(=O)(=O)Nc2nccs2)cc1 | inactive |
| N[C@H](CC(=O)O)C(=O)O | inactive |
| CCCc1ccc(C(=O)O)cc1 | inactive |
| O=S(=O)(O)CC(S)CS (centres undefined) | inactive |
| O=c1[nH]c(=O)n([C@H]2C[C@H](O)[C@@H](CO)O2)cc1/C=C/Br | inactive |
| CN[C@@H]1[C@H](O[C@H]2[C@H](O[C@H]3[C@H](O)[C@@H](O)[C@H](N=C(N)N)[C@@H](O)[C@@H]3N=C(N)N)O[C@@H](C)[C@]2(O)C=O)O[C@@H](CO)[C@H](O)[C@H]1O | inactive |
